# Bioassay records (PubChem BioAssay)
# KB-3-1 tox: KB-3-1 parental cell cytotoxicity; KB-3-1 viability, CellTiter-Glo ATP luminescence, 72 h; 1.4% of 400,000 active; AID 1347075; Potency, µM (doses to about 46.1 µM), actives largely listed as cytotoxic; also: nearly all actives have a fitted effect of over 60% in size
#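 Parental KB-3-1 viability, qHTS format: 72 h compound exposure, 37 °C; CellTiter-Glo; media-only wells and DMSO plates as controls; concentration-effect fits on corrected data.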
# HT1080-NT tox: kills 2HG-producing HT-1080-NT fibrosarcoma cells; HT-1080-NT fibrosarcoma viability, CellTiter-Glo ATP luminescence, 48 h; 1.6% of 360,000 active; Potency, µM (doses to about 46.1 µM), for inactives: at the highest dose activity, negative = less viability, most hits filed as cytotoxic;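 also: NT is the 2HG producing partner of a matched IDH1 knockdown line; 0% = DMSO-treated cells and -100% = media-only wells without cells; nearly all actives have a fitted effect of over 55% in size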
#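 HT-1080-NT fibrosarcoma cells (2HG-overproducing), 750 cells/well in RPMI with 5% FBS, dosed after 2 h and incubated 48 h at 37C. CellTiter-Glo luminescence normalized to DMSO and no-cell wells; concentration-response curves fitted and classed.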
# TDP1 cell noCPT: qHTS for Inhibitors of human tyrosyl-DNA phosphodiesterase 1 (TDP1): qHTS in cells in absence of CPT; DT40 Tdp1-/- hTDP1 cells, no CPT, ATP luminescence, 48 h; Potency, µM (top dose mostly 46.2 µM), without a hit: at the highest dose activity change, negative = growth inhibition, hits mostly inhibitors; 15% of 420,000 active; AID 686978, 2013; also: nearly all actives have a fitted effect of over 55% in size
#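 Readout: luminescence from CellTiter-Glo after 30 min in the dark at RT. Cells: DT40 Tdp1-/- with stable hTDP1, 400/well. Exposure: compounds alone, ≥48 hr, 37 °C.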
# TDP1 cell CPT: growth inhibition of DT40 Tdp1-/-;hTDP1 cells with camptothecin (screen for TDP1 inhibitors); Potency, µM (series often up to 46.2 µM), inactives show at the highest dose activity change, negative = growth inhibition, actives largely listed as inhibitors; chicken DT40 Tdp1-/-;hTDP1 cells + 20 nM CPT, ATP luminescence, 48 h; 12% of 420,000 active; also: nearly all actives have a fitted effect of over 55% in size
#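 Chicken DT40 Tdp1-/- cells stably complemented with human TDP1 were seeded at 400 cells/well in medium containing 20 nM camptothecin, exposed to pin-transferred compounds, and grown at 37 °C for at least 48 hr. Viability was read as ATP luminescence.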
# HT1080 IDH1KD tx: kills HT-1080 cells with IDH1 knockdown; 2% of 360,000 active; Potency, µM (series often up to 46.1 µM), for the others: at the highest dose activity, negative = toxicity, actives largely listed as cytotoxic; AID 686971; HT-1080 IDH1 knockdown viability, ATP luminescence, 48 h;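 also: 0% = DMSO wells and -100% = cell-free medium wells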
#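 HT-1080-IDH1KD cells (IDH1 knocked down), 750/well in RPMI with 5% FBS, treated with compound 48 h at 37 degrees C. Viability by CellTiter-Glo luminescence, normalised to DMSO and no-cell wells; concentration-response curves classed.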
# KB-V1 MDR tox: KB-V1 MDR subline cytotoxicity; KB-V1 MDR cells viability, CellTiter-Glo, 72 h; Potency, µM (series often up to 46.1 µM), hits mostly cytotoxic; 3.4% of 400,000 active; AID 1347076; also: nearly all actives have a fitted effect of over 60% in size
#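 In this primary screen, KB-V1 cells overexpressing P-gp are incubated with library compounds (lowest to highest concentration) for 72 h at 37 degrees C before a luminescent ATP viability read.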
# * = called active by the depositor; i = inactive; ? = inconclusive; . = no result given. In the library only some 19% were active in any assay of this set; here they are far more common. Calls follow the shape of the dose curve; as a rule, active = well fitted curve in the direction sought with a large enough effect; inconclusive = small, poorly fitted or top-dose-only effect, or another doubt; inactive = no such curve, though single readings can be large; an effect the other way counts as inactive or inconclusive. Unless noted, % is scaled to controls: 0 for no effect and ±100 for the full control effect; potency is read from the fitted curve at half-maximal effect.
SMILES,KB-3-1 tox,HT1080-NT tox,TDP1 cell noCPT,TDP1 cell CPT,HT1080 IDH1KD tx,KB-V1 MDR tox
CCc1ccc(N/C(N)=N/c2nc(CSc3ncccn3)cc(=O)[nH]2)cc1,?,-11%,13µM*,?,-6%,i
CCN(CC)c1ccc(/C=C/c2ccnc3ccccc23)cc1,?,.,18µM*,?,.,i
COc1cccc(C(=O)N2CCC[C@H]2C(=O)N2CCC[C@H]2C(=O)NCc2ccccn2)c1,i,22%,4%,6%,6%,i
Cc1ccc(NC(=O)c2cccc(N3C(=O)C4C5CCC(C5)C4C3=O)c2)c(C)c1 (configuration not stated),i,1%,?,?,16%,4.1µM*
O=C(NC1CCCCC1)N1CCN(c2nc(-c3ccccc3)cs2)CC1,i,-25%,26µM*,?,?,12µM*
Cc1ccc(N(CC(=O)Nc2ccc(-c3nc4ccc(C)cc4s3)cc2)S(C)(=O)=O)cc1,i,-28%,-11%,-27%,-13%,i
COc1cc(/C=N/O)cc(Br)c1OCc1ccc(Cl)cc1,i,?,?,?,?,i
O=[N+]([O-])c1cc(S(=O)(=O)N2CCCC2)ccc1N/N=C/c1cccnc1,i,20%,-14%,-26%,19%,i
CCCCN1CCc2nc(Nc3ccc(OC)cc3OC)ncc2C1,i,.,?,?,.,i
Cc1ccc(Cl)cc1N1CCN(C(=O)c2sc3nc4n(c(=O)c3c2C)CCC4)CC1,i,.,15µM*,15µM*,.,i
COC(=O)c1cn(C(=O)/C=C/c2ccc(OC)c(OC)c2)c2ccccc12,i,-22%,16µM*,?,?,i
COc1ccc(Nc2nnc(SC(C(=O)Nc3cc(C)ccc3C)c3ccccc3)s2)cc1 (configuration not stated),i,2%,21µM*,?,-1%,i
CCC(c1nnnn1C(C)(C)CC)N(CCN1CCOCC1)Cc1cc2cc(C)ccc2[nH]c1=O (configuration not stated),i,7%,?,?,-7%,i
O=S1(=O)[C@H]2C[C@H](CO)O[C@@]2(CO)CN1Cc1ccc(-c2ccc(F)cc2)cc1,i,-1%,?,?,-4%,i
COc1ccc(NC(=O)Nc2nccs2)cc1,?,?,16µM*,13µM*,?,7.3µM*
Cc1ccc(C)c(NC(=O)c2cc3ccccc3o2)c1,i,2%,-28%,-2%,1%,i
Cc1ccc(C)c(NC(=O)/C(C#N)=C/c2cn(CC(=O)NCc3ccco3)c3ccccc23)c1,i,-30%,?,16µM*,?,i
O=C(COC(=O)c1cc[n+]([O-])cc1)Nc1ccc(Cl)cc1[N+](=O)[O-],i,0%,11%,2%,8%,i
CCc1cccc(C)c1NC(=O)C1CC=CCC1C(=O)O (configuration not stated),i,9%,21µM*,?,-4%,i
CNc1cncc(-c2cccc(C(=O)NC3CC3)c2)n1,i,22%,?,?,12%,i
CCCCOc1ccc(CNC(=O)Cc2ccc(NC(=O)N3CCSc4ncccc43)cc2)cc1,i,.,?,?,.,i
O=C(c1[nH]c(C(F)(F)F)nc1-c1ccccc1)N1CCC(C(O)(c2ccccc2)c2ccccc2)CC1,i,1%,?,2%,-19%,i
COc1ccc(N2C(=O)c3ccccc3NC2c2ccc(OC)c(COc3ccccc3F)c2)cc1 (configuration not stated),i,.,?,-17%,.,i
CC(=O)c1ccc(OCc2cc(C(=O)N(C)CC3COc4ccccc4O3)no2)cc1 (configuration not stated),i,-1%,13µM*,10µM*,0%,?
Cc1c(C(=O)N(Cc2ccco2)Cc2cccs2)oc2ccccc12,i,2%,?,-9%,8%,16µM*
SMILES,KB-3-1 tox,HT1080-NT tox,TDP1 cell noCPT,TDP1 cell CPT,HT1080 IDH1KD tx,KB-V1 MDR tox
CCN(CC)S(=O)(=O)c1ccc(N2CCOCC2)c(NC(=O)c2cc(-c3ccccn3)nc3ccccc23)c1,i,?,9.2µM*,13µM*,-17%,?
N#CC1=C(N)NC(=S)C(C(N)=O)C1c1ccc(Cl)cc1Cl (configuration not stated),i,?,18µM*,10µM*,?,?
O=C(NNC(=S)NC(=O)c1cccc([N+](=O)[O-])c1)c1ccc(O)cc1,i,-23%,5%,-1%,-8%,i
COc1ccc(-c2csc3ncn(CC(=O)N4CCOCC4)c(=O)c23)cc1,?,1%,9%,-7%,-1%,i
Nc1ccc2nc(SCC(=O)N3CCOCC3)sc2c1,i,13%,-21%,3%,0%,i
CCOC(=O)C1(C)CCN1C(=O)c1ccc(Cl)cc1Cl (configuration not stated),i,8%,-6%,-1%,0%,i
Cc1ccc(C(=O)NCCN2CCC(n3c(=O)[nH]c4ccccc43)CC2)cc1,?,-3%,?,?,-10%,i
COC(=O)c1ccc2nc(-c3ccc(F)cc3)c(Cc3cccc(Cl)c3)n2c1,?,8%,18µM*,?,6%,?
CCOC(=O)C1CCN(C(=O)c2ccccc2NS(=O)(=O)c2ccc(F)cc2)CC1,i,13%,-5%,1%,15%,i
O=C(Nc1nnc(SCc2cc(=O)c3ccccc3[nH]2)s1)c1ccccc1,?,.,7.3µM*,23µM*,.,i
Cn1c(=O)c(-c2cccs2)nc2cnc(Oc3ccccc3)nc21,.,.,-1%,-1%,.,.
COc1cccc(NC(=O)c2oc3ccccc3c2NC(=O)Cc2cccc(C)c2)c1,i,.,18µM*,23µM*,.,i
CS(=O)(=O)N(Cc1ccc(Cl)cc1)c1ccc(C(=O)NCCSc2ccccn2)cc1,?,-19%,?,?,?,5.8µM*
